We go through ten compounds from PubChem BioAssay (NCATS).

Values joined by “and” are separate entries in the source; they are usually repeats but may differ in a detail not shown here. Identical values can stand only once. Values without a mark were called inactive. Records with an inconclusive call do not appear. Active and inactive are the calls of the source. Unless noted, calls come from the whole dose curve; as a rule, active = well fitted curve in the direction sought with a large enough effect; inconclusive = small, poorly fitted or top-dose-only effect, or another doubt; inactive = no such curve, though single readings can be large; an effect the other way counts as inactive or inconclusive.

Test [1] is described as follows: Cell Viability - BJ (AID 421; calls by dose curve;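 note: potency is the fitted concentration of half-maximal effect; cells exposed to compound for 40 hours at 37 °C before readout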). To be noted: BJ fibroblast viability, qHTS. An outline of the steps: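 Quantitative HTS: ATP depletion in BJ cells after 40 hr compound exposure in complete culture medium, detected with CellTiter-Glo; AC50 from standard Hill fits.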
Test [2] can be described thus: Cell Viability - Jurkat (AID 426;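 active = dose-dependent loss of cell ATP signal giving a full or clear fitted curve, ranked by lower potency value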;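 note: potency is the fitted concentration of half-maximal effect; cells exposed to compound for 40 hours at 37 °C before ATP read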). The settings on record: qHTS. The essentials:
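Luminescent ATP read-out (CellTiter-Glo, 20 min at room temperature) after 40 hr compound exposure at 37 °C of Jurkat E6-1 cells, 5000/well. Decreased ATP taken as cytotoxicity; AC50 from standard Hill equation.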

A short description of test [3]: Cell Viability - MRC5 (AID 434; calls by dose curve;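 note: potency is the fitted concentration of half-maximal effect; potency reflects cytotoxicity seen as loss of intracellular ATP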). To be noted: MRC5 lung fibroblast viability, qHTS. An outline of the steps:
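ATP luminescence read-out (CellTiter-Glo, 20 min RT) after 40 hr, 37 °C compound exposure of 1500 MRC5 cells/well. Data normalized to DMSO (basal) and 100 uM tamoxifen (100% inhibition); AC50 from standard Hill equation.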

Test [4] in a line: Cell Viability - SK-N-SH (AID 435; calls by dose curve; note: potency is the fitted concentration of half-maximal effect). To be noted: SK-N-SH neuroblastoma cell viability qHTS. An outline of the steps: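 SK-N-SH human neuroblastoma cells (1500/well) were exposed to compounds in complete medium for 40 h at 37 °C, and intracellular ATP was then measured by CellTiter-Glo luminescence. AC50 was taken from Hill fits, normalized to DMSO and 100 uM tamoxifen.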
Test [5] in a line: Cell Viability - N2a (AID 540).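 For activity change, negative = cytotoxicity: plate controls were DMSO alone for no effect and tamoxifen control for full effect.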 Note: nearly all actives have a fitted effect of over 45% in size. Note: potency is the fitted concentration of half-maximal effect. The settings on record: N2a mouse neuroblastoma cell viability; activity change, negative = cytotoxicity: at 92.2 µM (top of the series). An outline of the steps:
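N2a mouse neuroblastoma, 1500 cells/well, 5 hr settle; compound 40 hr, 37 °C; CellTiter-Glo 20 min RT; luminescence; Hill-fit AC50.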

Test [6] can be described thus: Cell Viability - NIH 3T3 (AID 541).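 For activity change, negative = cytotoxicity: plate controls were DMSO alone for no effect and tamoxifen positive control for full effect.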 Note: nearly all actives have a fitted effect of over 25% in size. Note: potency is the fitted concentration of half-maximal effect. To be noted: NIH 3T3 cell viability, qHTS; activity change, negative = cytotoxicity: at 92.2 µM (top of the series). An outline of the steps:
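qHTS format; 40 hr compound exposure, 37 °C; CellTiter-Glo luminescence (cellular ATP) read-out after 20 min at RT. Decrease in ATP = cytotoxicity; AC50 from standard Hill fit.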

A short description of test [7]: Cell Viability - H-4-II-E (AID 543). Note: nearly all actives have a fitted effect of over 35% in size. Note: potency is the fitted concentration of half-maximal effect. To be noted: H-4-II-E rat hepatoma viability; series mostly up to 92.2 µM. An outline of the steps:
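qHTS, rat hepatoma H-4-II-E, 1500 cells/well; 40 hr compound exposure, 37 °C; CellTiter-Glo ATP luminescence after 20 min RT; AC50 by standard Hill fit.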

Test [8] is described as follows: Cell Viability - SH-SY5Y (AID 544). Note: nearly all actives have a fitted effect of over 55% in size. Note: potency is the fitted concentration of half-maximal effect. To be noted: SH-SY5Y neuroblastoma cell viability; viability change, negative = cytotoxic: at 92.2 µM (top of the series). An outline of the steps:
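SH-SY5Y, 1500 cells/well, 5 hr pre-incubation 37 °C; cpd 40 hr 37 °C; CellTiter-Glo 20 min RT; luminescence (ATP) read. qHTS concentration-response, Hill fit → AC50. Tamoxifen, doxorubicin as positive controls.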

The nature of test [9]: Cell Viability - Renal Proximal Tubule (AID 545). Note: nearly all actives have a fitted effect of over 40% in size. Note: potency is the fitted concentration of half-maximal effect. To be noted: renal proximal tubule cells viability, primary cells of rat origin; activity change, negative = cytotoxicity: at 91.7 µM (top of the series). The essentials:
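Primary rat renal proximal tubule cells (1000/well) were treated with compounds for 40 hr at 37 °C in complete medium. Intracellular ATP was measured by CellTiter-Glo luminescence, and AC50 values came from Hill-equation fits of concentration-response data.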

The nature of test [10]: Cellular Toxicity (caspase-3) HepG2 (AID 654).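 For caspase-3 activation: cells exposed to compound for 16 hours before reading; 0% = DMSO alone and 100% = caspase signal from 100 µM tamoxifen.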 Note: potency is the fitted concentration of half-maximal effect. To be noted: HepG2 caspase-3 activation, luminescence; series mostly up to 92.2 µM. An outline of the steps: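 Luminescent Caspase-Glo 3/7 readout after 16 hr compound exposure of human hepatocellular carcinoma HepG2 cells at 37 °C; qHTS concentration-response, normalized DMSO = 0%, 100 uM tamoxifen = 100%; AC50 by standard Hill equation.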

Test [11] can be described thus: Cellular Toxicity (caspase-3) N2a (AID 665).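 Note: compound exposure lasted 16 h at 37 °C before readout.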 Note: potency is the fitted concentration of half-maximal effect. The settings on record: N2a cells, luminescence; Potency: caspase-3 activation; series mostly up to 92.2 µM. The essentials: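 Luminescent Caspase-Glo 3/7 readout in N2a mouse neuroblastoma cells after 16 h compound exposure at 37 °C. Signal scaled to DMSO (basal) and 10 uM staurosporine (100%). Concentration-response fitted with Hill equation for AC50.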

Test [12] in a line: Cellular Toxicity (caspase-3) NIH 3T3 (AID 666).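 For caspase-3 activation: 0% = DMSO basal and 100% = 100 µM tamoxifen stimulation.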 Note: potency is the fitted concentration of half-maximal effect. To be noted: NIH 3T3 caspase-3 activation, apoptosis/toxicity; series mostly up to 92.2 µM. An outline of the steps:
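NIH 3T3, 1000 cells/well, 5 hr settle then 16 hr compound at 37°C; Caspase-Glo 3/7, 20 min RT, luminescence. DMSO = basal, 100 uM tamoxifen = 100%. Hill-equation AC50, qHTS.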

The nature of test [13]: Cellular Toxicity (caspase-3) Renal Proximal Tubule (AID 667).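 Note: cells exposed to compound for 16 hours at 37 °C before detection; 0% = DMSO basal and 100% = 10 µM staurosporine.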 To be noted: renal proximal tubule cells, primary cells freshly taken from rat, solvent-only wells 0%, staurosporine 100%; series mostly up to 91.7 µM. The essentials:
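Primary rat proximal tubule cells, 1000/well, 5 h plating at 37 °C, then compound 16 h at 37 °C. Caspase-Glo 3/7 reagent, 1 h RT, luminescence. Normalized to DMSO (basal) and 10 uM staurosporine (100%); Hill-fit AC50.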

The nature of test [14]: qHTS assay for small molecule disruptors of the mitochondrial membrane potential - 1 hr assay (AID 651754; calls by dose curve; note: nearly all actives have a fitted effect of over 35% in size; note: potency is the fitted concentration of half-maximal effect). The settings on record: series mostly up to 92.2 µM. The essentials:
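Read-out: dye fluorescence at 490 nm ex/535 nm em (monomers) and 540 nm ex/590 nm em (aggregates) in HepG2 cells. Compound exposure 1 hr at 37C, followed by 30 min dye loading.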

Test [15] has as its target Peroxisome proliferator-activated receptor alpha (Homo sapiens) (UniProt Q07869). Briefly: qHTS assay for small molecule agonists of the peroxisome proliferator-activated receptor alpha (PPARalpha) signaling pathway (AID 651778). Note: % of control where 0% means no effect. To be noted: PathHunter PPARalpha complementation, chemiluminescence, 6 h; max response: active compounds read high. An outline of the steps:
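Enzyme-fragment complementation assay in which ligand-bound PPARalpha translocates and forms an active enzyme that generates chemiluminescence. Cells were plated overnight, exposed to compound for 6 hr at 37 C, and then given detection reagent for 60 min at room temperature.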

A short description of test [16]: qHTS assay for cell viability of the p53RE-bla HCT-116 cell line (AID 743292). For activity change, negative = cytotoxicity: % is set by controls: 0 for no effect and ±100 for the full control effect. Note: nearly all actives have a fitted effect of over 55% in size. Note: potency is the fitted concentration of half-maximal effect. The settings on record: p53RE-bla HCT-116 viability, ATP luminescence, 16 h; series mostly up to 95 µM. The essentials:
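CellSensor p53RE-bla HCT-116 cells (4,000/well) pre-incubated 5 h at 37 C, then exposed to compounds in DMSO for 16 h at 37 C. Viability read as ATP content by CellTiter-Glo luminescence after 30 min at room temperature.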

Test [17] can be described thus: qHTS assay for small molecule agonists of the antioxidant response element (ARE) signaling pathway measured by Nrf2-dependant transcriptional activity - cell viability counter screen (AID 720653; active = well fitted curve in the direction sought with a large enough effect in the repeat runs; an effect the other way counts as inactive or inconclusive; note: potency is the fitted concentration of half-maximal effect; for max response: % is set by controls: 0 for no effect and ±100 for the full control effect). To be noted: ARE-bla HepG2 viability, CellTiter-Glo ATP luminescence, 16 h; max response: active compounds read low. The essentials:
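ARE-bla HepG2 cells treated with compounds for 16 h at 37C; this counter screen measures viability as intracellular ATP by CellTiter-Glo luminescence after 30 min at room temperature.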

Test [18] is described as follows: NFAT Signaling Pathway (AID 444; active = well fitted curve in either direction with a large enough effect, not every such curve was filed as active;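 note: carbachol stimulus at about its EC50 of 1 µM final; % is set by controls: 0 for no effect and ±100 for the full control effect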). The settings on record: Jurkat NFAT-bla M1, carbachol, beta-lactamase ratio, 5 h; at 17.2 µM (top of the series) unless noted. The essentials:
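Jurkat cells with NFAT-driven β-lactamase reporter and co-expressed M1 receptor, stimulated with carbachol (final 1 uM, ~EC50), compound titration, 5 h at 37 °C. CCF4 loaded 1 h at RT; 460/530 nm ratio gave %activity and AC50.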

A short description of test [19]: Stat Signaling Pathway (AID 446; active = well fitted curve in either direction with a large enough effect, not every such curve was filed as active;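 note: ME-180 cervical cancer cells given 40 pM IL-6 alongside compound; SIE-controlled beta-lactamase reporter measured as 460/530 nm FRET emission ratio; % is set by controls: 0 for no effect and ±100 for the full control effect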). To be noted: ME-180 (cervical carcinoma) SIE beta-lactamase reporter, IL-6 stimulated, 5 h; at 17.2 µM (top of the series) unless noted. An outline of the steps: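 Overnight-plated ME-180 cells bearing a STAT Inducible Element beta-lactamase reporter; 5 h co-exposure to compound and 40 pM IL-6; values normalized to 300 pM IL-6 and 125 nM JAK inhibitor controls.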

For test [20], the target named is Glucocorticoid receptor (Homo sapiens) (UniProt P04150). Briefly: GR-GFP Redistribution (AID 450;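 active = compounds whose dose series gives a full or clear partial fitted curve of increased nuclear translocation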; note: potency is the fitted concentration of half-maximal effect). To be noted: U2OS GR-GFP nuclear translocation, laser cytometry, 2 h; series mostly up to 20.6 µM.
Glucocorticoid receptor (Homo sapiens), sequence (P04150 whole entry, looked up): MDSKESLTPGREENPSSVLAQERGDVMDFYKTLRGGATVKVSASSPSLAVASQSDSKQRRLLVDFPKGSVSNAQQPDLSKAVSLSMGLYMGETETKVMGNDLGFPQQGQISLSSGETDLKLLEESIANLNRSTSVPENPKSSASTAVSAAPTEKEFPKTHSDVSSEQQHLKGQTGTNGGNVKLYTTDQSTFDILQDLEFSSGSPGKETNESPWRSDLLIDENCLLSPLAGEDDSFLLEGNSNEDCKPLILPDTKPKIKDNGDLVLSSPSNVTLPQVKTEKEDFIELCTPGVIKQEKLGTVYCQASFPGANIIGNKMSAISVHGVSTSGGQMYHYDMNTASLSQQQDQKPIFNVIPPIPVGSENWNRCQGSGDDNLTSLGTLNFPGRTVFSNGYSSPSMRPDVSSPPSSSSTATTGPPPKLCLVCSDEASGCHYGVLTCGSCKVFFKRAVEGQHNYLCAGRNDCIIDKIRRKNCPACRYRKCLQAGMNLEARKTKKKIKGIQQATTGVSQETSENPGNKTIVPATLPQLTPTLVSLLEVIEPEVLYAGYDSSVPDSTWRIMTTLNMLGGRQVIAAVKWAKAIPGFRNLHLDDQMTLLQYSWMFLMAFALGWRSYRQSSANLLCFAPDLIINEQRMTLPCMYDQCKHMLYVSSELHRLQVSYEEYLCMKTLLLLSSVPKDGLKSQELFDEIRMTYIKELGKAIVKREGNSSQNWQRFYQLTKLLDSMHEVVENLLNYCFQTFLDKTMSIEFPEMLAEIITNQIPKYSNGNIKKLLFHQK

Peroxisome proliferator-activated receptor alpha (Homo sapiens), sequence (Q07869 whole entry, looked up, the tested form may be a part): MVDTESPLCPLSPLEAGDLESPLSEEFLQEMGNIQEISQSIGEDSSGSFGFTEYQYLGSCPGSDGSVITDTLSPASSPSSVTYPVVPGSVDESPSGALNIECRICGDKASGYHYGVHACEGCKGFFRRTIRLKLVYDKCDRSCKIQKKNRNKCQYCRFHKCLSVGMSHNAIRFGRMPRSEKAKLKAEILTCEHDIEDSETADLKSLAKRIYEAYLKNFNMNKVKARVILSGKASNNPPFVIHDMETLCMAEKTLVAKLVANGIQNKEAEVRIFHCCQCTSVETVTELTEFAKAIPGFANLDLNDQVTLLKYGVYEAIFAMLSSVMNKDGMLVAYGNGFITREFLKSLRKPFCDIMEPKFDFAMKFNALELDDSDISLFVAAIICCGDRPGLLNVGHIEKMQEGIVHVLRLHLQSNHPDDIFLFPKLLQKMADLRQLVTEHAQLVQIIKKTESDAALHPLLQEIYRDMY

For the compound `CC/C(=C(\c1ccccc1)c1ccc(OCCN(C)C)cc1)c1ccc(O)cc1`, the Potency in test [1] is 45.1 µM (active); in [2], 40.8 µM (active); in [3], 43.3 µM (active); in test [4], 34.3 µM (active); in test [5], 31.6 µM (active); in [7], 39.8 µM (active). Moreover, the Potency is 31.6 µM (active) in test [8], 50.1 µM (active) in test [10] and 70.8 µM (active) in [16]. For the same compound, the activity change, negative = cytotoxicity is -141% (active) in test [6] and -109% (active) in test [9]. Besides, the Potency result in test [11], in test [12] and in test [14] was “inactive” each time. Also, in test [13], the outcome was inactive. Also, in test [15], the max response is -3.76%.
With `Nc1ccc2cc3ccccc3cc2c1`, the Potency is > 92 µM in test [1]; > 92 µM in [2]; > 92 µM in test [3]; > 92 µM in [4]; 3.76 µM (active) in test [14]. Moreover, the Potency entry in test [5], in [6], in [7], in [8], in [9] and in test [10] was “inactive” each time. Further, the Potency result in test [11], in test [12] and in test [16] was “inactive” each time. Further, the compound was called inactive in [13]. Moreover, the max response in test [15] is -3.75%; in [17], -4.4%.
For `c1ccc2c(c1)ccc1cc3c(ccc4ccccc43)cc12`, the Potency in test [1], in [2], in test [3] and in test [4] was > 92 µM in each case. The Potency entry in test [5], in [6], in test [7], in test [8], in [9] and in test [10] was “inactive” each time. The Potency entry in [11], in test [12], in test [14] and in test [16] was “inactive” in each case. Besides, the call in [13] was inactive. Moreover, the max response in [15] was -1.24%; in test [17] it was -11.9%.
With `C=CC(=O)OCC(CO)(COC(=O)C=C)COC(=O)C=C`, the Potency in test [1] was > 92 µM; in test [2], 1.6 µM (active); in [3], 17.8 µM (active); in test [4], 2.02 µM (active); in test [5], 15.8 µM (active); in test [6], 2 µM (active). The Potency in test [7] was 2.51 µM (active); in test [8], 1.58 µM (active); in test [9], 3.16 µM (active); in test [11], 6.31 µM (active). The Potency result in test [10] and in test [12] was “inactive” each time. The outcome in test [13] was inactive. In test [15], the max response was 1.55% and 0.0188%.
As to `CCNCc1cc2cc(C)ccc2[nH]c1=O`, the activity change, negative = inhibition in [18] was -15.2%. In test [19], the activity, negative = inhibition was 2.05%. For the same compound, the Potency in [20] is > 20.6 µM.
In the case of `CCCCCCCC[N+](CCCCCCCC)(CCCCCCCC)CCCCCCCC`, the Potency in test [1] was 14.5 µM (active); in test [2] it was 7.74 µM (active); in test [3] it was 10.3 µM (active); in test [4], 9.44 µM (active); in test [5], 3.16 µM (active); in test [6], 3.16 µM (active). The Potency in test [7] is 12.6 µM (active); in [8] it was 7.94 µM (active); in test [9], 10 µM (active); in [10], 12.6 µM (active); in test [12], 31.6 µM (active); in [14] it was 3.35 µM (active). The figures for the Potency in [17] and in test [16] were 28.2 µM (active) and 44.7 µM (active), respectively. Further, the max response in test [15] was 6.05%.
As for `C=CCOC(=O)C1=C(C)NC(SCC(=O)N(CC)CC)=C(C#N)C1c1ccccc1` (stereo not drawn), in test [18], the activity change, negative = inhibition was 2.35%. Moreover, the activity, negative = inhibition in test [19] is -2.74%. The Potency in test [20] was > 20.6 µM.
Regarding `O=C(/C=C/c1ccc(O)c(O)c1)OC1C[C@](O)(C(=O)O)C[C@@H](O)[C@H]1O` (stereo partly drawn), the Potency in [1], in [2], in [3] and in test [4] was > 92 µM throughout. The Potency entry in test [5], in [6], in [7], in [8], in test [9] and in test [10] was “inactive” each time. Also, the Potency entry in [11], in test [12], in test [14] and in test [16] was “inactive” in each case. For the same compound, in test [13], the compound was classed as inactive. Besides, the max response is -2.67% and 0.743% in [15]; -1.61% and -3.17% in test [17].
For `N#Cc1c(N2CCCCC2)nc(N2CCCCC2)c2c1CCN(Cc1ccccc1)C2`, the activity change, negative = inhibition in test [18] is -13%. For the same compound, the activity, negative = inhibition in test [19] is 17.8%. The Potency in test [20] is > 20.6 µM.
For the compound `O=C1OC2(c3cc(Br)c(O)c(Br)c3Oc3c2cc(Br)c(O)c3Br)c2c(Cl)c(Cl)c(Cl)c(Cl)c21`, the Potency is > 92 µM in test [1]; > 92 µM in test [3]; > 92 µM in [4]; 3.98 µM (active) in [5]; 25.1 µM (active) in [6]; 39.8 µM (active) in [16]. Besides, the Potency result in test [9], in test [10], in test [11] and in test [12] was “inactive” each time. Besides, the outcome in [13] was inactive. Further, the max response in test [15] was 0.0759%; in test [17], -22.4%.
